Test results taken from the supplement of paper PMC6089552.
± gives the standard deviation of the averaged measurements. About 300 (9.4%) of roughly 3,200 compounds showed activity. This is one part of a sample in which actives are shown more often than they occur.

Tested on: A673/TR/shEF
Experiment: cell viability (LOESS-normalised, relative to median of negative controls) (log2 ratio); higher = more viable cells (less compound effect), active = hit call of the paper (over 3 MAD below the median)
Conditions: treatment time: 72 h
Method in brief: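 A673/TR/shEF Ewing sarcoma cells were plated at 1,500 per well in 384-well plates and cultured with or without doxycycline, added 24 h before compounds, to induce EWS-FLI1 shRNA knockdown. Library compounds at two or more concentrations, alongside DMSO controls, were applied for three days. Cell viability was measured by CellTiter-Glo luminescence on an Envision reader. Readings were LOESS-corrected per plate, divided by the median of negative controls and log2-transformed, and hits were wells lying at least three median absolute deviations from the median of all screened wells.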

[1] = 0.25 µM, library screen: screen1, EWS-FLI1 expression: high (no doxycycline)
[2] = 0.25 µM, library screen: screen1, EWS-FLI1 expression: low (doxycycline-induced shRNA knockdown)
[3] = 2.5 µM, library screen: screen1, EWS-FLI1 expression: high (no doxycycline)
[4] = 2.5 µM, library screen: screen1, EWS-FLI1 expression: low (doxycycline-induced shRNA knockdown)
[5] = 0.25 µM, library screen: screen2, EWS-FLI1 expression: high (no doxycycline)
[6] = 0.25 µM, library screen: screen2, EWS-FLI1 expression: low (doxycycline-induced shRNA knockdown)
[7] = 2.5 µM, library screen: screen2, EWS-FLI1 expression: high (no doxycycline)
[8] = 2.5 µM, library screen: screen2, EWS-FLI1 expression: low (doxycycline-induced shRNA knockdown)
[9] = 0.103 µM, library screen: screen3, EWS-FLI1 expression: high (no doxycycline)
[10] = 0.103 µM, library screen: screen3, EWS-FLI1 expression: low (doxycycline-induced shRNA knockdown)
[11] = 0.308 µM, library screen: screen3, EWS-FLI1 expression: high (no doxycycline)
[12] = 0.308 µM, library screen: screen3, EWS-FLI1 expression: low (doxycycline-induced shRNA knockdown)
[13] = 0.926 µM, library screen: screen3, EWS-FLI1 expression: high (no doxycycline)
[14] = 0.926 µM, library screen: screen3, EWS-FLI1 expression: low (doxycycline-induced shRNA knockdown)
[15] = 2.8 µM, library screen: screen3, EWS-FLI1 expression: high (no doxycycline)
[16] = 2.8 µM, library screen: screen3, EWS-FLI1 expression: low (doxycycline-induced shRNA knockdown)
[17] = 8.3 µM, library screen: screen3, EWS-FLI1 expression: high (no doxycycline)
[18] = 8.3 µM, library screen: screen3, EWS-FLI1 expression: low (doxycycline-induced shRNA knockdown)
[19] = 25 µM, library screen: screen3, EWS-FLI1 expression: high (no doxycycline)
[20] = 25 µM, library screen: screen3, EWS-FLI1 expression: low (doxycycline-induced shRNA knockdown)

Measured: cell viability (log2)

O=C(O)c1cc(=O)c(O)c2c(O)c(O)ccc2c1
inactive: [1] 0.0685 | [2] 0.0312 | [3] 0.157 | [4] 0.0783

Fc1cccc(CN2CCN(Cc3ccco3)CC2)c1
inactive: [1] 0.0188 | [2] 0.159 | [3] 0.104 | [4] 0.135

C=CCCCCCCCCCCCC=CC(O)COC(C)=O (stereo not drawn)
inactive: [1] -0.0116 | [2] 0.0382 | [3] 0.137 | [4] 0.0541

CC12CCC(=O)C=C1CCC1C2C(O)CC2(C)C1CCC2(O)C(=O)COC(=O)CCC(=O)O (stereo not drawn)
inactive: [5] 0.252 | [6] 0.0354 | [7] 0.189 | [8] 0.145

CCSCCOC(=O)C1=C(C)NC2=C(C(=O)CC(C)(C)C2)C1c1coc2ccccc2c1=O (stereo not drawn)
inactive: [1] 0.0909 | [2] 0.0763 | [3] 0.107 | [4] 0.00786

CCOc1ccc2nc(SC)nc(C)c2c1
inactive: [1] 0.0636 | [2] 0.0768 | [3] 0.137 | [4] -0.103

CC1CC2C3CCC4=CC(=O)C=CC4(C)C3C(=O)CC2(C)[C@@]1(O)C(=O)CO (stereo partly drawn)
inactive: [9] 0.145 | [10] -0.00246 | [11] 0.132 | [12] 0.12 | [13] 0.101 | [14] 0.0958 | [15] 0.116 | [16] 0.077 | [17] 0.0168 | [18] 0.08 | [19] 0.0762 | [20] 0.0993

COc1ccc(CN2CCN(Cc3ccccc3Br)CC2)cc1OC
inactive: [1] 0.0838 | [2] 0.133 | [3] 0.0605 | [4] 0.115

Cc1cc(O)c2c(c1)Cc1cccc(O)c1C2=O
inactive: [1] 0.119 | [2] 0.00964 | [3] 0.16 | [4] 0.111

O=C1CSC(=O)N1CCN1C(=O)SC(=Cc2ccc(O)cc2)C1=O
inactive: [1] 0.0789 | [2] 0.0957 | [3] 0.0804 | [4] -0.00491

O=C(Oc1cc(O)cc2c1CC(OC(=O)c1cc(O)c(O)c(O)c1)C(c1ccc(O)c(O)c1)O2)c1cc(O)c(O)c(O)c1 (stereo not drawn)
inactive: [1] 0.117 | [2] -0.00743 | [3] 0.128 | [4] -0.0369

CCCCCCCCCCCCCCCCCC(=O)NCC(COP(=O)([O-])OCC[N+](C)(C)C)OCC (stereo not drawn)
inactive: [5] 0.252 | [6] 0.0979 | [7] 0.243 | [8] 0.0461

CC(CN1c2ccccc2Sc2cccnc21)N(C)C (stereo not drawn)
inactive: [1] 0.132 | [2] 0.0453 | [3] 0.0549 | [4] 0.034

C#Cc1cccc(Nc2ncnc3cc(OCCOC)c(OCCOC)cc23)c1
inactive: [9] 0.107 | [10] 0.0915 | [11] 0.189 | [12] 0.0523 | [13] 0.0696 | [14] 0.0933 | [15] 0.0439 | [16] 0.0596 | [17] 0.105 | [18] 0.0233 | [19] -0.0778 | [20] -0.0451

C#Cc1cccc(Nc2ncnc3cc(OC)c(OCCCCCCC(=O)NO)cc23)c1
inactive: [9] -0.0787 | [10] -0.0134 | [11] -0.0791 | [12] -0.0194
active: [13] -0.53 | [14] -0.197 | [15] -1.73 | [16] -0.607 | [17] -2.92 | [18] -0.618 | [19] -3.65 | [20] -1.64

CN(C)c1cc2c(Nc3ccc4c(cnn4Cc4ccccc4)c3)ncnc2cn1
inactive: [5] 0.124 | [6] 0.0545 | [7] 0.147 | [8] 0.0613

COc1cc2ncnc(Nc3ccc(O)cc3)c2cc1OC
inactive: [5] 0.241 | [6] 0.0114 | [7] 0.112 | [8] 0.0956

COc1cc2ncnc(Nc3cccc(Cl)c3)c2cc1OC
0.289: [1]
inactive: 0.025 µM, library screen: screen1, EWS-FLI1 expression: high (no doxycycline) 0.237 | 0.025 µM, library screen: screen1, EWS-FLI1 expression: low (doxycycline-induced shRNA knockdown) 0.01 | [2] 0.0337 | [5] 0.134 | [6] 0.0168 | [4] 0.122 | [7] 0.175 | [8] 0.00846
active: [3] -0.137 | 25 µM, library screen: screen1, EWS-FLI1 expression: high (no doxycycline) -0.119
0.297: 25 µM, library screen: screen1, EWS-FLI1 expression: low (doxycycline-induced shRNA knockdown)

COCC(=O)NC/C=C/c1ccc2ncnc(Nc3ccc(Oc4ccc(C)nc4)c(C)c3)c2c1
inactive: [9] 0.0492 | [10] 0.0262 | [11] -0.0204 | [12] 0.0495 | [13] -0.0118 | [14] 0.013 | [15] -0.0655 | [16] -0.0248 | [17] -0.00849 | [18] 0.0384 | [19] -0.127 | [20] -0.105

CC(C)CC1NC(=O)CNC1=O (stereo not drawn)
inactive: [1] 0.138 | [2] 0.0779 | [3] 0.0859 | [4] 0.0262

Oc1ccc2c(c1)O[C@H](c1ccc(O)c(O)c1)[C@@H](O)C2
inactive: [1] 0.0741 | [2] -0.0244 | [3] 0.0985 | [4] 0.085

COc1cc(O)c2c(=O)cc(-c3ccc(OC)c(-c4c(O)cc(O)c5c(=O)cc(-c6ccc(O)cc6)oc45)c3)oc2c1
inactive: [1] 0.0329 | [2] 0.0664 | [3] 0.144 | [4] -0.0351

CC(=O)OCC(=O)[C@@]1(O)CC[C@H]2[C@@H]3CC[C@@H]4C[C@H](OC(C)=O)CC[C@]4(C)[C@H]3C(=O)C[C@@]21C
inactive: [1] 0.118 | [2] 0.0343 | [3] 0.0611 | [4] -0.0696

NC(CCC(=O)NCS(=O)(=O)O)C(=O)O (stereo not drawn)
inactive: [5] 0.192 | [6] 0.0399 | [7] 0.0879 | [8] 0.0533

N/C(=N/c1nc2ccccc2o1)NC(=O)c1cccc(Br)c1
inactive: [1] 0.0693 | [2] -0.0125 | [3] 0.162 | [4] -0.0831

CN(Cc1ccccc1)C(=O)C=Cc1ccc([N+](=O)[O-])cc1
inactive: [1] 0.0837 | [2] 0.078 | [3] 0.013 | [4] 0.137

COc1ccc(OC)c(C2NC(=S)NC(C)=C2C(=O)Nc2ccccc2Cl)c1 (stereo not drawn)
inactive: [1] 0.0287 | [2] 0.0702 | [3] 0.112 | [4] 0.148

COc1cccc2c1C(=O)c1c(O)c3c(c(O)c1C2=O)C[C@@](O)(C(=O)CO)C[C@@H]3O[C@H]1C[C@H](N)[C@H](O)[C@H](C)O1
active: [11] -0.86 | [12] -0.36 | [13] -1.59 | [14] -0.403 | [15] -2.62 | [16] -1.5 | [17] -4.26 | [18] -4.27 | [19] -4.05 | [20] -4.25
inactive: [9] -0.177 | [10] -0.0878

COc1cccc2c1C(=O)c1c(O)c3c(c(O)c1C2=O)C[C@@](O)(C(C)=O)C[C@@H]3O[C@H]1C[C@H](N)[C@H](O)[C@H](C)O1
active: [9] -0.695 | [5] -1.6 | [6] -0.269 | [11] -1.27 | [12] -0.403 | [13] -2.5 | [14] -0.592 | [7] -2.54 | [8] -0.371 | [15] -3.11 | [16] -1.48 | [17] -4.09 | [18] -3.66 | [19] -4.26 | [20] -4.25
-0.133 ± 0.18: [10]

COc1cccc2c1C(=O)c1c(O)c3c(c(O)c1C2=O)C[C@@](O)(C(=O)CO)C[C@@H]3O[C@H]1C[C@H](N)[C@@H](O)[C@H](C)O1
active: [9] -0.347 | [10] -0.195 | [11] -1.12 | [12] -0.399 | [13] -1.58 | [14] -0.41 | [15] -3.26 | [16] -1.19 | [17] -4.26 | [18] -4.27 | [19] -4.26 | [20] -4.25

CC(=O)[C@]1(O)Cc2c(O)c3c(c(O)c2[C@@H](O[C@H]2C[C@H](N)[C@H](O)[C@H](C)O2)C1)C(=O)c1ccccc1C3=O
active: [5] -2.37 | [6] -0.307 | [7] -3.12 | [8] -0.984

Cc1cccc(-n2ncc3c(N4CCCC4)ncnc32)c1
inactive: [1] 0.069 | [2] 0.0339 | [3] 0.118 | [4] 0.0767

COc1cc(-c2oc3c(OC)c(O)cc(O)c3c(=O)c2O)ccc1O
inactive: [1] 0.0554 | [2] 0.0375 | [3] 0.0118 | [4] 0.0806

COc1ccc(OC)c(CN2CCN(Cc3c[nH]c4ccccc34)CC2)c1
inactive: [1] 0.113 | [2] 0.0685 | [3] 0.072 | [4] 0.0923

C[C@@H](O)[C@H]1C(=O)N2C(C(=O)[O-])=C(SC3Cn4cnc[n+]4C3)[C@H](C)[C@H]12 (stereo partly drawn)
inactive: [9] 0.0935 | [10] 0.0362 | [11] 0.108 | [12] 0.0849 | [13] 0.0657 | [14] 0.0643 | [15] 0.107 | [16] 0.0482 | [17] 0.0477 | [18] 0.0712 | [19] 0.131 | [20] 0.0731

CN=c1nc(C2C=CC=CC2)n(C2C=CC=CC2)s1 (stereo not drawn)
inactive: [5] 0.18 | [6] 0.0729 | [7] 0.119 | [8] 0.0881

C/C(=C\CO)CCC[C@H](C)CCC[C@H](C)CCCC(C)C
inactive: [1] 0.0657 | [2] 0.0273 | [3] 0.135 | [4] -0.104

CCCCC[C@@H](CC(=O)O)C(=O)O
inactive: [1] 0.0401 | [2] 0.147 | [3] 0.16 | [4] 0.126
